# According to PubChem BioAssay AID2284324 (EPA ToxCast):
# Records with an inconclusive call do not appear. Calls of active or inactive are those of the source. Rule for the calls: active = hit-call score of the fitted dose curve at least 0.9, where 1 is the maximum; inconclusive = response in the unintended direction; inactive = score below 0.9.
# Test system: Japanese medaka Glucocorticoid Receptor (GR), gene 101170451
# Assay: ATG_jmGR_EcoTox2: Attagene TRANS-FACTORIAL EcoTox-2 HepG2 Assay for Japanese medaka Glucocorticoid Receptor (GR)
# Experimental: ATG_EcoTox2 is a cell-based, multiplexed assay created by modifying the existing Attagene TRANS-FACTORIAL system to include a panel of nuclear receptors from some or all the following species: human (Homo sapiens), african clawed frog (Xenopus laevis), rainbow trout (Oncorhynchus mykiss), japanese medaka (Oryzias latipes), and zebrafish (Danio rerio). The ECOTOX2-FACTORIAL format uses HepG2, a human liver cell line, with measurements taken at 24 hours after chemical dosing in a 24-well plate. ATG_jmGR_EcoTox2 is one of 29 assay components calculated in the ATG_EcoTox2 assay. It is designed to make measurements of mRNA induction, a form of inducible reporter, as detected with fluorescence intensity signals by Reverse transcription polymerase chain reaction (RT-PCR) and Capillary electrophoresis technology.The assay endpoint ATG_jmGR_EcoTox2 was analyzed in the positive analysis fitting direction relative to DMSO as the negative control and baseline of activity. Using a type of inducible reporter, measures of mRNA for gain-of-signal activity can be used to understand the reporter gene at the transcription factor-level as they relate to the gene for glucocorticoid receptor. Furthermore, this assay endpoint can be referred to as a primary readout, because this assay has produced multiple assay endpoints where this one serves a reporter gene function. […]
row,SMILES,outcome
1,O=P(Oc1ccccc1)(Oc1ccccc1)Oc1ccccc1,inactive
2,CCCCOCN(C(=O)CCl)c1c(CC)cccc1CC,inactive
